From PubChem BioAssay (NCATS)
Inconclusive results are not listed. Active and inactive are the calls of the source. Unless noted, calls come from the whole dose curve; as a rule, active = well fitted curve in the direction sought with a large enough effect; inconclusive = small, poorly fitted or top-dose-only effect, or another doubt; inactive = no such curve, though single readings can be large; an effect the other way counts as inactive or inconclusive.

Legend:
[1] = biological target: Cytochrome P450 3A4 (Homo sapiens) (UniProt P08684); test: qHTS Assay for Activators of Cytochrome P450 3A4 (AID 885); conditions: recombinant CYP3A4, Luciferin-PPXE luminescence, 60 min; series mostly up to 57.1 µM; note: nearly all actives have a fitted effect of over 65% in size
Chain of Cytochrome P450 3A4 (Homo sapiens) (P08684 whole entry, looked up): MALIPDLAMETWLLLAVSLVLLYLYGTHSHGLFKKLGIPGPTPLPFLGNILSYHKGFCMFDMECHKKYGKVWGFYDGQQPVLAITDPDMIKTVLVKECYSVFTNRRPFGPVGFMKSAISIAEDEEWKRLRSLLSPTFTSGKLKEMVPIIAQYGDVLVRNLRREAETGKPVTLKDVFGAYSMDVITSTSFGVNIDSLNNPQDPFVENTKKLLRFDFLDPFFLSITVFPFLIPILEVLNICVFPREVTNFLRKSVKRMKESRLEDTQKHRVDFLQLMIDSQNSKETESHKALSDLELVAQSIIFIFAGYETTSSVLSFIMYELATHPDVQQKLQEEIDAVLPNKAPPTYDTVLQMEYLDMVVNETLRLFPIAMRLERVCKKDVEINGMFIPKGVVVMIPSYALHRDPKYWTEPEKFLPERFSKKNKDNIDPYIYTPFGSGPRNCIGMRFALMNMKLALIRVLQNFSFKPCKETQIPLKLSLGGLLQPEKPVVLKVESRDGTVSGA
In short: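 20nM CYP3A4 + 25uM Luciferin-PPXE (=KM), 200mM KPO4; cpd 10 min RT; NADPH regen, 60 min RT; stop w/ detection buffer, 20 min; luminescence. Normalized to 57 uM ketoconazole.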

[2] = qHTS Assay for Identification of Small Molecule Antagonists for NFkB Signaling Pathway (AID 895; active = well fitted inhibition curve with a large enough effect in the signal ratio, with a control signal flat, not every such curve was filed as active; the % refers to the signal ratio; note: potency is the fitted concentration of half-maximal effect); conditions: NFkB beta-lactamase reporter cells, FRET ratio 460/530, stimulated with 10 pM TNF alpha; series mostly up to 38.3 µM
In short: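 Beta-lactamase reporter read-out (460 and 530 nm emission ratio, 405 nm excitation, 2 hrs substrate loading RT) after 5 hr stimulation with 10 pM TNF alpha in compound-treated NFkB-bla ME-180 cells in low-serum medium.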

[3] = biological target: Pyruvate kinase (Leishmania mexicana) (UniProt Q27686); test: qHTS Validation Assay for Inhibitors of Leishmania Mexicana Pyruvate Kinase (AID 945); conditions: purified L. mexicana pyruvate kinase, enzyme activity, E451W mutant enzyme; series mostly up to 57.5 µM
Chain of Pyruvate kinase (Leishmania mexicana) (Q27686 2-499 E452W): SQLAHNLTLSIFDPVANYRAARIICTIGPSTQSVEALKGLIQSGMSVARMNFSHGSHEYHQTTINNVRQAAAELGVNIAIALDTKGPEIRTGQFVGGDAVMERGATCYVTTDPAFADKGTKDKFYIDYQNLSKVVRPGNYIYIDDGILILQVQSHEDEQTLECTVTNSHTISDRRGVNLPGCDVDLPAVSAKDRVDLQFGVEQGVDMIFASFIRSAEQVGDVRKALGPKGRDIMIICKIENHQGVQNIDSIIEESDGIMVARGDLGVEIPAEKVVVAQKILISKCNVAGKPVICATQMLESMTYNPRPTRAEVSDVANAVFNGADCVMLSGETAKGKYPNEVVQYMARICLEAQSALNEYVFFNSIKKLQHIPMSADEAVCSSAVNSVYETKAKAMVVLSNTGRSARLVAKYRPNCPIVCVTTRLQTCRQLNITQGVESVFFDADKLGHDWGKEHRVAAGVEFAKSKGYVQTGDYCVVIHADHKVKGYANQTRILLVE
In short: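 Compounds are tested as eight-point concentration series. Reactions contain 0.2 nM LmPYK E451W, 0.5 mM PEP, 0.1 mM ADP, 7 mM MgCl2 and 50 mM KCl at pH 7.2, run 1 h at room temperature, then read by PKLight luminescence.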

[4] = qHTS Assay for Identification of Small Molecule Agonists for Thrombopoietin (TPO) Signaling Pathway (AID 917); conditions: TPO signaling pathway reporter cells, agonist qHTS, stimulated with TPO at its EC50; series mostly up to 38.5 µM
In short: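 Murine Ba/F3 cells expressing human TPO receptor and GPIIb-promoter luciferase, IL-3-starved overnight, given compound plus TPO at 26 pM (EC50). After 24 h at 37 C, 5% CO2, luminescence read.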

AS120 = test: qHTS profiling for inhibitors of Plasmodium falciparum proliferation (AID 504749); note: nearly all actives have a fitted effect of over 60% in size; note: potency is the fitted concentration of half-maximal effect; conditions: P. falciparum in erythrocytes, SYBR Green DNA, 72 h; series mostly up to 28.7 µM
In short: (§1)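 Three-day growth assay of blood-stage parasites in erythrocytes (0.3% parasitemia, 2.5% hematocrit) at 37 C, 5% CO2, quantified by SYBR Green DNA staining after overnight detergent lysis.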

ATS189 = test: as above; conditions: P. falciparum in erythrocytes, SYBR Green DNA, 72 h; series mostly up to 28.7 µM
In short: as §1

ATS95 = test: as above; conditions: P. falciparum in erythrocytes, SYBR Green DNA, 72 h; series mostly up to 28.7 µM
In short: as §1

C2A = test: as above; conditions: P. falciparum in erythrocytes, SYBR Green DNA, 72 h; series mostly up to 28.7 µM
In short: as §1

CP185 = test: as above; conditions: P. falciparum in erythrocytes, SYBR Green DNA, 72 h; series mostly up to 28.7 µM
In short: as §1

CP191 = test: as above; conditions: P. falciparum in erythrocytes, SYBR Green DNA, 72 h; series mostly up to 28.7 µM
In short: as §1

CP217 = test: as above; conditions: P. falciparum in erythrocytes, SYBR Green DNA, 72 h; series mostly up to 28.7 µM
In short: as §1

CP237 = test: as above; conditions: P. falciparum in erythrocytes, SYBR Green DNA, 72 h; series mostly up to 28.7 µM
In short: as §1

CP252 = test: as above; conditions: P. falciparum in erythrocytes, SYBR Green DNA, 72 h; series mostly up to 28.7 µM
In short: as §1

CP286 = test: as above; conditions: P. falciparum in erythrocytes, SYBR Green DNA, 72 h; series mostly up to 28.7 µM
In short: as §1

ECU = test: as above; conditions: P. falciparum in erythrocytes, SYBR Green DNA, 72 h; series mostly up to 28.7 µM
In short: as §1

PC49 = test: as above; conditions: P. falciparum in erythrocytes, SYBR Green DNA, 72 h; series mostly up to 28.7 µM
In short: as §1

SC27B = test: as above; conditions: P. falciparum in erythrocytes, SYBR Green DNA, 72 h; series mostly up to 28.7 µM
In short: as §1

TAB113 = test: as above; conditions: P. falciparum in erythrocytes, SYBR Green DNA, 72 h; series mostly up to 28.7 µM
In short: as §1

TAB165 = test: as above; conditions: P. falciparum in erythrocytes, SYBR Green DNA, 72 h; series mostly up to 28.7 µM
In short: as §1

[5] = qHTS for Inhibitors of Ubiquitin-specific Protease USP2a Using CHOP2 as the Reporter: Cytotox Assay (AID 652170); conditions: HCT116 viability, CellTiter-Glo luminescence, 72 h; series mostly up to 46.1 µM; note: nearly all actives have a fitted effect of over 70% in size; note: potency is the fitted concentration of half-maximal effect
In short: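 HCT116 human colon cancer cells, 600 per well in DMEM with 10% FBS, exposed to compounds for 72 hr at 37 deg C. ATP measured by CellTiter-Glo luminescence, normalized to DMSO cells and no-cell background.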

Measured: Potency

CCn1c(=O)c2[nH]c(-c3ccccc3)nc2n(CC)c1=O
inactive: [1] | [2] | [3]

CC(=O)NCCc1ccc(O)c(O)c1
inactive: [2] | [4] | [3]

CC(C)C[C@H]1C(=O)N2CCCC2[C@]2(O)O[C@](NC(=O)[C@@H]3C=C4c5cccc6[nH]c(Br)c(c56)C[C@H]4N(C)C3)(C(C)C)C(=O)N12 (some centres not stated)
active: AS120 3.55 µM | ATS189 5.01 µM | ATS95 5.01 µM | C2A 11.2 µM | CP185 11.2 µM | CP191 7.94 µM | CP217 7.08 µM | CP237 2 µM | CP252 7.08 µM | CP286 3.55 µM | ECU 3.55 µM | PC49 6.31 µM | SC27B 6.31 µM | TAB113 3.16 µM | TAB165 2.82 µM

NCCCCNS(=O)(=O)c1cccc2c(Cl)cccc12
inactive: [1] | [3]

CCSC(N)=Nc1ccc(C(F)(F)F)cc1
inactive: [1] | [4]

COc1ccc(CCNC[C@@H](O)c2ccc(O)cc2)cc1OC
inactive: AS120 | ATS189 | ATS95 | C2A | CP185 | CP191 | CP217 | CP237 | CP252 | CP286 | ECU | PC49 | SC27B | TAB113 | TAB165

NC(=NCCC[C@H](N)C(=O)O)NO
active: [2] 0.398 µM
inactive: [4] | [3]

N[C@H](Cc1ccc(O)c(O)c1)C(=O)O
inactive: AS120 | ATS189 | ATS95 | C2A | CP185 | CP191 | CP217 | CP237 | CP252 | CP286 | ECU | PC49 | SC27B | TAB113 | TAB165

CC(C)CN(C)c1nc(N)c(C(=O)N=C(N)N)nc1Cl
inactive: [2] | [3]

COC(=O)c1c(-c2cc(OC)c(OC)c(OC)c2)c2ccc(OCc3ccccn3)cc2c(=O)n1-c1ccc(N)cc1
inactive: [1] | [4] | [3]
active: [2] 3.16 µM

COc1cc2c(cc1OC)C(c1ccccc1)CN(C)CC2 (configuration not stated)
inactive: AS120 | ATS189 | ATS95 | C2A | CP185 | CP217 | CP252 | CP286 | ECU | SC27B | TAB113 | TAB165
active: CP237 6.31 µM

CC(C)(C)[C@]1(O)CCN2CC3c4ccccc4CCc4cccc(c43)[C@@H]2C1 (some centres not stated)
active: ATS95 10 µM | C2A 11.2 µM | CP191 8.91 µM | CP217 8.91 µM | CP237 11.2 µM | CP252 10 µM | CP286 8.91 µM | ECU 14.1 µM | SC27B 7.94 µM | TAB165 11.2 µM
inactive: PC49

CN1C[C@H](C(=O)N[C@]2(C)O[C@@]3(O)C4CCCN4C(=O)[C@H](Cc4ccccc4)N3C2=O)C[C@@H]2c3cccc4[nH]cc(c34)C[C@H]21 (some centres not stated)
active: AS120 1.41 µM | ATS189 3.98 µM | ATS95 7.08 µM | C2A 8.91 µM | CP185 7.94 µM | CP191 7.08 µM | CP217 6.31 µM | CP237 1 µM | CP252 6.31 µM | CP286 3.98 µM | ECU 1.12 µM | PC49 1.78 µM | SC27B 2.24 µM | TAB113 3.55 µM | TAB165 1.41 µM

CCCC(=O)NCCc1c2n(c3ccc(OC)cc13)Cc1ccccc1-2
inactive: [1] | [4] | [3]

O=S(=O)(Nc1nccs1)c1ccc(Nc2nc(-c3ccccc3)cs2)cc1
inactive: [5]

O=[S+]([O-])(NCc1nccs1)c1ccc(Nc2nc(-c3ccccc3)cs2)cc1
inactive: [5]

Cc1ccc(S(=O)(=O)Nc2ccc(Br)cc2C(=O)Nc2nc(-c3ccccc3)cs2)cc1
active: [5] 4.69 µM

N#Cc1ccc(NS(=O)(=O)c2ccc(NC(=O)Cc3ccc(Cl)c(Cl)c3)cc2)cc1
inactive: [5]

NS(=O)(=O)c1ccc(Nc2nc(-c3ccccc3)cs2)cc1
inactive: [5]

N#Cc1ccc(NS(=O)(=O)c2ccc(NC(=O)Cc3ccc(F)c(Cl)c3)cc2)cc1
inactive: [5]
